Compound activity (PubChem BioAssay)
Pf growth 96h = P. falciparum growth inhibition at 96 hours | P. falciparum luciferase reporter growth, 96 h | Potency, µM (highest dose often 28.7 µM), inactives show at the highest dose activity change, negative = inhibition, most hits filed as inhibitors | 6.9% of 320,000 active | AID 504834; active = well fitted inhibition curve with a large enough effect; inconclusive = small, poorly fitted or top-dose-only effect, or another doubt; inactive = no such curve, though single readings can be large or run the other way; also: potency is read from the fitted curve at half-maximal effect; % is scaled to controls: 0 for no effect and ±100 for the full control effect
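96 h incubation, 37 C, 5% CO2, of luciferase-reporter P. falciparum-infected RBCs (2% hematocrit, 0.05% parasitemia final) with test compounds; endpoint luminescence.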
Pf growth 48h = inhibits P. falciparum growth in the first generation, 48 h | P. falciparum luciferase growth in erythrocytes, 48 h | Potency, µM (series often up to 28.7 µM), for the others: at the highest dose activity change, negative = inhibition, hits mostly inhibitors | 5.9% of 310,000 active | AID 504832; active = well fitted inhibition curve with a large enough effect; inconclusive = small, poorly fitted or top-dose-only effect, or another doubt; inactive = no such curve, though single readings can be large or run the other way; also: potency is read from the fitted curve at half-maximal effect; % is scaled to controls: 0 for no effect and ±100 for the full control effect
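Luciferase-expressing P. falciparum in infected erythrocytes (2% hematocrit, 0.1% parasitemia final) in RPMI 1640/0.5% Albumax were exposed to compound for 48 hours at 37 C, 5% CO2; growth read as luminescence.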
RE007 growth inh = less growth of the S. pombe RE007 Vpr strain; S. pombe RE007 Vpr strain, BacTiter-Glo ATP luminescence, 24 h; Potency, µM (titrated, usually from 92.2 µM), for the others: top-dose activity change, negative = less growth, most hits filed as inhibitors; 0.21% of 360,000 active; active = well fitted falling curve with a large enough effect; inconclusive = small, poorly fitted or top-dose-only effect; inactive = no such curve, though single readings can be large or run the other way; also: potency is read from the fitted curve at half-maximal effect; % is scaled to controls: 0 for no effect and ±100 for the full control effect; nearly all actives have a fitted effect of over 50% in size
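Fission yeast strain RE007, carrying one chromosomally integrated HIV-1 vpr copy, was seeded at OD 0.01 in PMG+AL medium with 23 nL pinned compound. After 24 h at 30 °C and 99% humidity, viability was read by BacTiter-Glo luminescence.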
NS1 inh = inhibitors of influenza NS1 protein function; Potency, µM (top dose mostly 46.1 µM), for inactives: at the highest dose activity, positive = more growth; AID 2326; 0.4% of 270,000 active; also: potency is read from the fitted curve at half-maximal effect; actives are rising curves; nearly all actives have a fitted effect of over 50% in size
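S. cerevisiae expressing influenza A NS1, grown in glucose, washed, then diluted 1:100 into pH 6.0 -URA galactose medium with 23 nl compound. Growth recovery read as OD600; NS1-free strain serves as control.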
SARS PLpro yeast-1 = blocks SARS-CoV papain-like protease in a yeast assay | S. cerevisiae expressing SARS-CoV PLpro, growth rescue | Potency, µM (titrated, usually from 32.9 µM), for the others: at the highest dose activity, positive = growth rescue, actives largely listed as activators | 0.19% of 330,000 active | AID 485353; also: potency is read from the fitted curve at half-maximal effect; 0% is about no effect; nearly all actives have a fitted effect of over 55% in size
NS1 inh valid = influenza NS1 function inhibition validation; shares compounds with NS1 inh; influenza NS1 function cell assay, 15-point titration; activity change, negative = inhibition, % at 32.9 µM; 1,400 tested, under 10 active; AID 492980; also: 0% is about no effect
Flu PR8 replic = influenza virus titer reduction, NS1 project | shares compounds with NS1 inh | MDCK infected influenza A/PR/8/34, virus titer TCID50; active compounds read low | virus titer (log TCID50), log10 TCID50 at 5 µM | 30% of 95 active; call rule not given here
SARS PLpro yeast-2 = Validates SARS-CoV PLpro inhibitor hits in yeast. 19% of 1,000 active. yeast expressing SARS-CoV PLpro, growth phenotype rescue. AID 652038. shares compounds with SARS PLpro yeast-1. calls only; call rule not given here
* hit, by the source's call; i = inactive; u = inconclusive; x = not tested or not shown; + = active, no number; [ ] = another dose, or the depositor's remark. Hits are enriched below; roughly 9.5% of the tested compounds scored in any of these assays. Unless noted, calls follow the shape of the full dose curve.

SMILES	Pf growth 96h	Pf growth 48h	RE007 growth inh	NS1 inh	SARS PLpro yeast-1	NS1 inh valid	SARS PLpro yeast-2	others
CC1Cc2nc(SCC(=O)Nc3nccs3)n(Cc3ccccc3)c(=O)c2S1 (stereo not drawn)	1.5µM*	3.3µM*	9%	20µM*	16%	-17	x
O=C(Nc1ccc(F)cc1)C(c1ccccc1)N1CCN(S(=O)(=O)c2ccccc2)CC1 (stereo not drawn)	u	-12%	-1%	22%	u	x	i
O=C(c1ccc(NC(=S)NCc2ccco2)cc1)N1CCCCC1	25%	-22%	13%	x	u	x	i
Cc1cc(-c2nnc3n2N=C(c2ccc(-c4ccccc4)cc2)CS3)n[nH]1	u	10µM*	27%	3.2µM*	-15%	u	x
COc1cc(CNCc2ccccn2)ccc1OCc1ccc(Cl)cc1	-27%	u	7%	-7%	u	x	i
Cc1cc(C)cc(-n2c(C)cc(C(=S)N3CCOCC3)c2C)c1	42%	12µM*	1%	5%	14µM*	x	+
Cc1c(Cl)cccc1NC(=O)CCN1CCC(C(N)=O)CC1	-18%	-17%	17%	9%	1%	x	x
Cc1cc(C(=O)N[C@@H](c2ccccc2)[C@]2(C)C[C@H]2[C@@H](C)C(=O)Nc2ccc3ccccc3c2)no1	u	-1%	-6%	11µM*	u	12	x
COC(=O)Cc1cc(=O)n(-c2ccccc2)[nH]1	27%	-9%	7%	8.9µM*	3%	37	x
Cn1c2ccccc2n2c(=O)c(=O)n(CC(=O)c3ccc(Cl)cc3)nc12	21%	-5%	16%	23%	11µM*	x	i
CC(C)(C)c1ccc(C(=O)NCc2nnc(SCC(=O)N3CCCC3)o2)cc1	x	x	6%	x	x	x	x
Cc1cc(C)c2sc(NNC(=O)c3ccc(S(=O)(=O)N4CCc5ccccc5C4)cc3)nc2c1	12µM*	u	22%	11µM*	7.9µM*	6	+
CN1OC2C(=O)N(c3ccccc3)C(=O)C2C1c1ccc(F)cc1 (stereo not drawn)	0%	5%	-6%	u	u	12	i
CC(C)COc1ccc(-c2nn(-c3ccccc3)cc2C(=O)Nc2nccs2)cc1	u	x	12%	11µM*	u	0	+
O=C(COC(=O)c1cccc(S(=O)(=O)N2CCOCC2)c1)Nc1nc(-c2ccccc2Cl)cs1	108%	68%	7%	11µM*	0%	u	x
C[C@@H](C(=O)Nc1ccc2ccccc2c1)[C@H]1C[C@]1(C)[C@H](NS(=O)(=O)c1ccccc1)c1ccccc1	u	1µM*	-2%	11µM*	-15%	6	x
O=C(N/N=C/c1ccccc1O)c1cccc(C(F)(F)F)c1	u	u	9%	3%	u	x	i
O=C(CSc1nc(-c2ccco2)cc(C(F)(F)F)n1)Nc1ccccc1C(F)(F)F	7.4µM*	18%	0%	-1%	u	x	i
CC(C)C[C@H]1CN=C(N(C)C)N1CCCCc1ccccc1	u	5.2µM*	-7%	x	6.3µM*	x	i
CC(=O)Nc1ccc(/C(C)=N/Nc2nc(Nc3cccc4ccccc34)nc(N3CCOCC3)n2)cc1	u	13µM*	5%	4.5µM*	8%	u	x
COc1ccc(OC(=O)c2ccncc2)cc1	35%	-8%	-10%	u	u	-2	i
Oc1ccc(/C=N/Nc2ncc(Br)cn2)c(O)c1	u	u	-3%	-4%	u	x	i
O=C(c1ccc2c(c1)OCO2)[C@@H]1[C@@H]2C(=O)N(C3CCCCC3)C(=O)[C@@H]2C2c3ccccc3C=CN21 (stereo partly drawn)	4.7µM*	6.6µM*	6%	13µM*	-6%	9	x	Flu PR8 replic=7.7
C[C@]12CC[C@@H]3c4ccc(O)cc4CC[C@H]3[C@@H]1C[C@@H](O)[C@@H]2O[C@@H]1O[C@H](C(=O)O)[C@@H](O)[C@H](O)[C@H]1O	2%	-11%	5%	-1%	u	x	i
CCOC(=O)c1ccc(NC(=O)CSc2nc(C)cc(=O)[nH]2)cc1	52%	2%	-8%	u	-5%	-10	x	Flu PR8 replic=8
SMILES	Pf growth 96h	Pf growth 48h	RE007 growth inh	NS1 inh	SARS PLpro yeast-1	NS1 inh valid	SARS PLpro yeast-2	others
Cc1ccc(C(C)C)c(OCc2ccc(C(=O)N/N=C/c3ccc(O)c(O)c3)cc2)c1	u	u	1%	13µM*	-3%	14	x
C=CCn1c(=O)/c(=C/c2ccsc2)s/c1=C(\C#N)C(=O)NCCN1CCOCC1	x	x	-10%	x	x	x	x
COc1ccc(C(C)=O)cc1CSc1nnc(-c2ccc(Cl)cc2)n1-c1ccccc1	9.3µM*	u	13%	1µM*	6%	u	x
CC1(OC(=O)c2cccs2)C(=O)C=C2C=C3CCCN3C=C2C1=O (stereo not drawn)	42%	62%	0%	u	-2%	34	x
COC(=O)Cc1c[nH]c2cccc(OCC(O)CN(Cc3ccccc3)C(C)C)c12 (stereo not drawn)	u	u	13%	2%	u	x	i
Cc1cc(SC#N)cc(C)c1NC(=O)CCl	58%	-11%	18%	-3%	x	x	i
Cc1cc(C)cc(NS(=O)(=O)c2ccc3[nH]cc(C(=O)N4CCc5ccccc54)c(=O)c3c2)c1	u	-7%	8%	22µM*	-5%	11	x
O=C(c1ccc([N+](=O)[O-])cc1)N1CCC(n2nnc3cc(F)ccc32)CC1	-17%	66%	-6%	1%	-1%	x	x
CC(C)c1cccc(C(C)C)c1OCCCCCN1CCOCC1	x	x	-5%	x	x	x	x
CC(C)CC(=O)NN(C)c1nc(-c2ccccc2)nnc1C(F)(F)F	u	x	4%	-9%	u	x	i
C=CCNc1nc(NC(C)(C)CO)nc(OC)n1	u	-16%	8%	-4%	-2%	x	x
COc1cccc(NC(=O)Cn2cnc3c(oc4nc5c(cc43)CCCC5)c2=O)c1	u	3%	-10%	-12%	u	x	u
COc1cccc(C2/C(=C(\O)c3ccc4c(c3)OCCO4)C(=O)C(=O)N2Cc2cccnc2)c1 (stereo not drawn)	2%	4%	5%	-2%	u	x	i
COc1ccc(-c2c/c(=N\c3nc(-c4ccccc4)c(C)s3)c3ccccc3o2)cc1O	x	u	4%	-8%	u	x	+
COc1ccccc1NS(=O)(=O)c1cccc(C(=O)N/N=C(/C)c2ccc(-n3ccnc3)cc2)c1	x	x	-11%	x	x	x	x
CN(C)C(CNC(=O)c1cc(Br)ccc1Cl)c1ccco1 (stereo not drawn)	-15%	10%	4%	2µM*	9%	-15	x
